Many of the other results were omitted from the sample, so the strongest signals are more common in it than they were.
How the values were obtained:
Assay in all cases: glycan array binding signal (z-score within array); higher = stronger binding
Settings in all cases: glycan notation: IUPAC condensed, linker removed
[1] = molecular target: Fuc(a1-2)Gal(b1-3)GlcNAc(b1-2)Man(a1-3)[Fuc(a1-2)Gal(b1-3)GlcNAc(b1-2)Man(a1-6)]Man(b1-4)GlcNAc(b1-4)[Fuc(a1-6)]GlcNAc
Method in brief: (§1)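 Arrays were curated from the Consortium for Functional Glycomics database, 3228 in total, and kept only where the protein sequence was available. Binding is expressed as a within-array Z-score. This score was averaged across arrays of the same protein sequence at different concentrations or buffers and across linkers, and negative values can be read as non-binding.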

[2] = molecular target: Fuc(a1-2)Gal(b1-3)GlcNAc(b1-3)GalNAc
Method in brief: as §1

[3] = molecular target: Fuc(a1-2)Gal(b1-3)[Fuc(a1-4)]GlcNAc(b1-2)Man(a1-3)[Fuc(a1-2)Gal(b1-3)[Fuc(a1-4)]GlcNAc(b1-2)Man(a1-6)]Man(b1-4)GlcNAc(b1-4)GlcNAc
Method in brief: as §1

[4] = molecular target: Fuc(a1-2)Gal(b1-4)GlcNAc(b1-2)Man
Method in brief: as §1

[5] = molecular target: Fuc(a1-2)Gal(b1-4)GlcNAc(b1-2)Man(a1-3)[Fuc(a1-2)Gal(b1-4)GlcNAc(b1-2)Man(a1-6)]Man(b1-4)GlcNAc(b1-4)GlcNAc
Method in brief: as §1

[6] = molecular target: Fuc(a1-2)Gal(b1-4)GlcNAc(b1-3)[Fuc(a1-2)Gal(b1-4)GlcNAc(b1-6)]GalNAc
Method in brief: as §1

[7] = molecular target: Fuc(a1-2)Gal(b1-4)[Fuc(a1-3)]GlcNAc(b1-3)Gal(b1-4)[Fuc(a1-3)]GlcNAc
Method in brief: as §1

[8] = molecular target: Fuc(a1-2)Gal6S(b1-4)Glc
Method in brief: as §1

[9] = molecular target: Fuc(a1-2)[Gal(a1-3)]Gal(b1-3)GlcNAc(b1-2)Man(a1-3)[Fuc(a1-2)[Gal(a1-3)]Gal(b1-3)GlcNAc(b1-2)Man(a1-6)]Man(b1-4)GlcNAc(b1-4)GlcNAc
Method in brief: as §1

[10] = molecular target: Fuc(a1-2)[Gal(a1-3)]Gal(b1-3)GlcNAc(b1-2)Man(a1-3)[Fuc(a1-2)[Gal(a1-3)]Gal(b1-3)GlcNAc(b1-2)Man(a1-6)]Man(b1-4)GlcNAc(b1-4)[Fuc(a1-6)]GlcNAc
Method in brief: as §1

[11] = molecular target: Fuc(a1-2)[Gal(a1-3)]Gal(b1-4)GlcNAc(b1-2)Man(a1-3)[Fuc(a1-2)[Gal(a1-3)]Gal(b1-4)GlcNAc(b1-2)Man(a1-6)]Man(b1-4)GlcNAc(b1-4)GlcNAc
Method in brief: as §1

[12] = molecular target: Fuc(a1-2)[GalNAc(a1-3)]Gal
Method in brief: as §1

[13] = molecular target: Fuc(a1-2)[GalNAc(a1-3)]Gal(b1-3)GlcNAc(b1-2)Man(a1-3)[Fuc(a1-2)[GalNAc(a1-3)]Gal(b1-3)GlcNAc(b1-2)Man(a1-6)]Man(b1-4)GlcNAc(b1-4)GlcNAc
Method in brief: as §1

[14] = molecular target: Fuc(a1-3)[Gal(b1-4)]GlcNAc(b1-6)[Neu5Ac(a2-3)Gal(b1-3)]GalNAc
Method in brief: as §1

[15] = molecular target: Fuc(a1-3)[GalNAc3S(b1-4)]GlcNAc
Method in brief: as §1

[16] = molecular target: Gal(a1-3)Gal(b1-3)GlcNAc(b1-2)Man(a1-3)[Gal(a1-3)Gal(b1-3)GlcNAc(b1-2)Man(a1-6)]Man(b1-4)GlcNAc(b1-4)GlcNAc
Method in brief: as §1

[17] = molecular target: Gal(a1-3)Gal(b1-3)GlcNAc(b1-3)GalNAc
Method in brief: as §1

[18] = molecular target: Gal(a1-3)Gal(b1-4)[Fuc(a1-3)]GlcNAc(b1-2)Man(a1-3)[Gal(a1-3)Gal(b1-4)[Fuc(a1-3)]GlcNAc(b1-2)Man(a1-6)]Man(b1-4)GlcNAc(b1-4)GlcNAc
Method in brief: as §1

[19] = molecular target: Gal(b1-3)GlcNAc(b1-3)Gal(b1-4)GlcNAc(b1-6)[Gal(b1-3)GlcNAc(b1-3)]Gal(b1-4)Glc
Method in brief: as §1

[20] = molecular target: Gal(b1-3)[Neu5Ac(a2-6)]GlcNAc(b1-6)Gal(b1-4)Glc
Method in brief: as §1

[21] = molecular target: Gal3S(b1-3)GlcNAc
Method in brief: as §1

[22] = molecular target: Gal3S(b1-4)Glc
Method in brief: as §1

[23] = molecular target: Gal4S(b1-4)GlcNAc
Method in brief: as §1

[24] = molecular target: Gal6S(b1-4)Glc6S
Method in brief: as §1

[25] = molecular target: GalNAc(a1-3)Fuc(a1-2)Gal(b1-4)GlcNAc(b1-3)[GalNAc(a1-3)Fuc(a1-2)Gal(b1-4)GlcNAc(b1-6)]GalNAc
Method in brief: as §1

[26] = molecular target: GalNAc(b1-3)Gal
Method in brief: as §1

[27] = molecular target: Glc(a1-6)Glc(a1-6)Glc(a1-6)Glc
Method in brief: as §1

[28] = molecular target: GlcA(b1-3)Gal
Method in brief: as §1

[29] = molecular target: GlcNAc(a1-4)Gal(b1-4)GlcNAc(b1-3)Gal(b1-4)[Fuc(a1-3)]GlcNAc(b1-3)Gal(b1-4)[Fuc(a1-3)]GlcNAc
Method in brief: as §1

[30] = molecular target: GlcNAc(b1-3)Gal(b1-3)GalNAc
Method in brief: as §1

[31] = molecular target: GlcNAc(b1-4)Gal(b1-4)GlcNAc
Method in brief: as §1

[32] = molecular target: Neu5Ac(a2-3)Gal(b1-3)GlcNAc(b1-2)Man(a1-3)[GlcNAc(b1-4)][Neu5Ac(a2-3)Gal(b1-3)GlcNAc(b1-2)Man(a1-6)]Man(b1-4)GlcNAc(b1-4)GlcNAc
Method in brief: as §1

[33] = molecular target: Neu5Ac(a2-3)Gal(b1-3)GlcNAc(b1-3)GalNAc
Method in brief: as §1

[34] = molecular target: Neu5Ac(a2-3)Gal(b1-3)GlcNAc(b1-6)GalNAc
Method in brief: as §1

[35] = molecular target: Neu5Ac(a2-3)Gal(b1-3)[Neu5Ac(a2-6)]GalNAc
Method in brief: as §1

[36] = molecular target: Neu5Ac(a2-3)Gal(b1-4)GlcNAc
Method in brief: as §1

[37] = molecular target: Neu5Ac(a2-3)Gal(b1-4)GlcNAc(b1-3)Gal(b1-3)GlcNAc
Method in brief: as §1

[38] = molecular target: Neu5Ac(a2-3)Gal(b1-4)GlcNAc(b1-3)Gal(b1-4)[Fuc(a1-3)]GlcNAc
Method in brief: as §1

[39] = molecular target: Neu5Ac(a2-3)Gal(b1-4)[Fuc(a1-3)]GlcNAc(b1-3)GalNAc
Method in brief: as §1

[40] = molecular target: Neu5Ac(a2-6)Gal(b1-4)GlcNAc(b1-2)Man(a1-3)Man(b1-4)GlcNAc(b1-4)GlcNAc
Method in brief: as §1

[41] = molecular target: Neu5Ac(a2-6)Gal(b1-4)GlcNAc(b1-2)Man(a1-3)[Man(a1-6)]Man(b1-4)GlcNAc(b1-4)GlcNAc
Method in brief: as §1

[42] = molecular target: Neu5Ac(a2-6)Gal(b1-4)GlcNAc(b1-2)Man(a1-6)Man(b1-4)GlcNAc(b1-4)GlcNAc
Method in brief: as §1

[43] = molecular target: Neu5Ac(a2-6)Gal(b1-4)GlcNAc(b1-3)Gal(b1-4)GlcNAc(b1-3)Gal(b1-4)GlcNAc
Method in brief: as §1

[44] = molecular target: Neu5Ac(a2-8)Neu5Ac(a2-3)[GalNAc(b1-4)]Gal(b1-4)Glc
Method in brief: as §1

[45] = molecular target: Neu5Ac(a2-8)Neu5Ac(a2-8)Neu5Ac(a2-3)Gal(b1-4)Glc
Method in brief: as §1

B1: Intelectin-1a (Mus musculus) (protein)
chain: AEWSHPQFEKAEENLDTNRWGNSFFSSLPRSCKEIKQEHTKAQDGLYFLRTKNGVIYQTFCDMTTAGGGWTLVASVHENNMRGKCTVGDRWSSQQGNRADYPEGDGNWANYNTFGSAEAATSDDYKNPGYFDIQAENLGIWHVPNKSPLHNWRKSSLLRYRTFTGFLQHLGHNLFGLYKKYPVKYGEGKCWTDNGPALPVVYDFGDARKTASYYSPSGQREFTAGYVQFRVFNNERAASALCAGVRVTGCNTEHHCIGGGGFFPEGNPVQCGDFASFDWDGYGTHNGYSSSRKITEAAVLLFYR
glycan array binding signal (z-score) [1]: -0.492
glycan array binding signal (z-score) [2]: 2.92
glycan array binding signal (z-score) [3]: 2.9
glycan array binding signal (z-score) [4]: 1.06
glycan array binding signal (z-score) [5]: -0.329
glycan array binding signal (z-score) [6]: -0.517
glycan array binding signal (z-score) [7]: -1.05
glycan array binding signal (z-score) [8]: 1.88
glycan array binding signal (z-score) [9]: 0.954
glycan array binding signal (z-score) [10]: 3.73
glycan array binding signal (z-score) [11]: -0.423
glycan array binding signal (z-score) [12]: 0.968
glycan array binding signal (z-score) [13]: 0.792
glycan array binding signal (z-score) [14]: -0.328
glycan array binding signal (z-score) [15]: 0.115
glycan array binding signal (z-score) [16]: 2.64
glycan array binding signal (z-score) [17]: -0.09
glycan array binding signal (z-score) [18]: 2.76
glycan array binding signal (z-score) [19]: 2.74
glycan array binding signal (z-score) [20]: 0.312
glycan array binding signal (z-score) [21]: -0.392
glycan array binding signal (z-score) [22]: -0.304
glycan array binding signal (z-score) [23]: -0.354
glycan array binding signal (z-score) [24]: -0.38
glycan array binding signal (z-score) [25]: 1.24
glycan array binding signal (z-score) [26]: -0.938
glycan array binding signal (z-score) [27]: -0.709
glycan array binding signal (z-score) [28]: 0.662
glycan array binding signal (z-score) [29]: 5.84
glycan array binding signal (z-score) [30]: -0.724
glycan array binding signal (z-score) [31]: -0.454
glycan array binding signal (z-score) [32]: -0.723
glycan array binding signal (z-score) [33]: -0.237
glycan array binding signal (z-score) [34]: 0.808
glycan array binding signal (z-score) [35]: -0.222
glycan array binding signal (z-score) [36]: -1.12
glycan array binding signal (z-score) [37]: -0.402
glycan array binding signal (z-score) [38]: -0.8
glycan array binding signal (z-score) [39]: 6.37
glycan array binding signal (z-score) [40]: 0.578
glycan array binding signal (z-score) [41]: 3.98
glycan array binding signal (z-score) [42]: -0.293
glycan array binding signal (z-score) [43]: 0.765
glycan array binding signal (z-score) [44]: -0.791
glycan array binding signal (z-score) [45]: -0.483

— the supplement of paper PMC8728848
